Here are results for 20 compounds from PubChem BioAssay.

A number with no mark means an inactive call. For some of these results: Results with a measured potency or affinity are listed apart. Active and inactive are the calls of the source. Unless noted, no rule for the calls is given here.

The nature of experiment [1]: antimalarial activity against Dd2 strain (AID 2302;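 active = growth inhibition above 50% at the single 2 µM test dose, taken to imply half-maximal potency below 2 µM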;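 also: 0% = DMSO untreated growth and 100% = chloroquine plus artemisinin killed control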). The settings on record: P. falciparum Dd2 in RBCs, LDH growth readout, 72 h; at 2 µM; active compounds read high.
Experiment [2] can be described thus: HepG2 cytotoxicity, primary screen, cytotoxicity control for P. falciparum antimalarial project, cell-based, ATP luminescence (AID 2303;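 active = inhibition above 50%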;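 also: 0% = DMSO wells and 100% = digitonin-killed cells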). Particulars: HepG2 viability, 24-48 h, at 10 µM, active compounds read high.
The target in experiment [3] is L-lactate dehydrogenase (Plasmodium falciparum (isolate CDC / Honduras)) (UniProt Q27743). The experiment in a line: PfLDH activity inhibition – cell lysate, 3D7 strain, counter-screen for P. falciparum growth inhibition project (AID 2304).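 Also: 0% = vehicle and 100% = reference inhibitor.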 The settings on record: P. falciparum 3D7 crude extract, LDH APAD/NBT absorbance; at 2 µM; active compounds read high.
L-lactate dehydrogenase (Plasmodium falciparum (isolate CDC / Honduras)), sequence (Q27743 whole entry, looked up): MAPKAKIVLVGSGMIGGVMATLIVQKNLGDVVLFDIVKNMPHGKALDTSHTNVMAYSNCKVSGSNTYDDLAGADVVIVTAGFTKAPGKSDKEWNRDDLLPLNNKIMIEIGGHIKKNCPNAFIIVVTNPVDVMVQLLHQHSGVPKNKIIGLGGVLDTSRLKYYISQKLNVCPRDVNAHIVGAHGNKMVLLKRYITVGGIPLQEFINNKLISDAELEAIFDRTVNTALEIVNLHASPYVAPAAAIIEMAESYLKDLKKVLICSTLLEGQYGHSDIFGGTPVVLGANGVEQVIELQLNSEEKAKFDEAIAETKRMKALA
A short description of experiment [4]: inhibition of 3D7 malaria parasite growth – strain 3D7 (AID 2306).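 Also: 0% = DMSO wells and 100% = chloroquine plus artemisinin control wells.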 Particulars: P. falciparum 3D7 erythrocytic growth, LDH absorbance, 72 h; at 2 µM; active compounds read high.
Experiment [5] deals with Calcium-dependent protein kinase 1 (Plasmodium falciparum (isolate 3D7)) (UniProt P62344). The experiment in a line: PfCDPK1 kinase inhibitors, biochemical, TCAMS library (AID 1159585; cut-off not given, nearly all actives have IC50 up to about 0.98 µM;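 also: inhibitors leave more ATP so luminescence rises with inhibition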). The settings on record: recombinant PfCDPK1, Kinase-Glo ATP depletion luminescence. A general note: In Kinase-Glo more light means more ATP remaining.
Calcium-dependent protein kinase 1 (Plasmodium falciparum (isolate 3D7)), sequence (P62344 whole entry, looked up): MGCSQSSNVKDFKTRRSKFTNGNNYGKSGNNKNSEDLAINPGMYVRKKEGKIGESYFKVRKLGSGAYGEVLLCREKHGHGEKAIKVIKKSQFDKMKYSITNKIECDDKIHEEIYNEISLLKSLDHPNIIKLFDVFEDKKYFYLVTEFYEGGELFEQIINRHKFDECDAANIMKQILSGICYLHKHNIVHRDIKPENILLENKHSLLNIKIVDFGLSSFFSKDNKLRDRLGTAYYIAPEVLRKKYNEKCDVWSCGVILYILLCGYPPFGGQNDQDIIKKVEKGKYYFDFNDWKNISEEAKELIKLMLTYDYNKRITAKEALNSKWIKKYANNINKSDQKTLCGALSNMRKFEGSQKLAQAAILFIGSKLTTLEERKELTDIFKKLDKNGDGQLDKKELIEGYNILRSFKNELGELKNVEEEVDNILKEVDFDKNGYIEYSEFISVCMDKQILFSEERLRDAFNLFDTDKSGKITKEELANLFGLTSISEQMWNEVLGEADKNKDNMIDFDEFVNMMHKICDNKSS
For experiment [6], the target named is Plasmodium falciparum protein kinase 6 (PK6, PF3D7_1337100) (UniProt Q8IDW1). As to the kind of experiment: PfPK6 kinase inhibitors, biochemical, TCAMS library (AID 1159586). Particulars: recombinant PfPK6, Kinase-Glo ATP depletion luminescence.
Plasmodium falciparum protein kinase 6 (PK6, PF3D7_1337100), sequence (Q8IDW1 1-305): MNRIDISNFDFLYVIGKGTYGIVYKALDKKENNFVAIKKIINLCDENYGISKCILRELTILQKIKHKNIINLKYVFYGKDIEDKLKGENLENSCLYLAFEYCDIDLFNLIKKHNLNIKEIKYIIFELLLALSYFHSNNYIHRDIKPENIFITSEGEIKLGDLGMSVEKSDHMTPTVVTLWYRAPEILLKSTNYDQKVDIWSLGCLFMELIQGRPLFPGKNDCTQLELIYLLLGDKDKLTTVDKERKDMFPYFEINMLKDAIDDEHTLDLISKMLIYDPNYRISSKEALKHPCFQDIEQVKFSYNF
Experiment [7] has as its target Protein kinase 7 (PK7), Plasmodium falciparum 3D7 (PF3D7_0213400) (UniProt Q7YTF7). The experiment in a line: inhibition of Plasmodium PK7 catalytic activity – biochemical, TCAMS antimalarial set, Kinase-Glo luminescence (AID 1159587). Particulars: recombinant PfPK7, Kinase-Glo ATP depletion luminescence.
Experiment [8] deals with Calcium-dependent protein kinase 4 (Plasmodium falciparum (isolate 3D7)) (UniProt Q8IBS5). As to the kind of experiment: PfCDPK4 kinase inhibitors, biochemical, TCAMS library (AID 1159588; cut-off not given, nearly all actives have IC50 up to about 0.91 µM). Particulars: recombinant PfCDPK4, Kinase-Glo ATP depletion luminescence.
Calcium-dependent protein kinase 4 (Plasmodium falciparum (isolate 3D7)), sequence (Q8IBS5 whole entry, looked up): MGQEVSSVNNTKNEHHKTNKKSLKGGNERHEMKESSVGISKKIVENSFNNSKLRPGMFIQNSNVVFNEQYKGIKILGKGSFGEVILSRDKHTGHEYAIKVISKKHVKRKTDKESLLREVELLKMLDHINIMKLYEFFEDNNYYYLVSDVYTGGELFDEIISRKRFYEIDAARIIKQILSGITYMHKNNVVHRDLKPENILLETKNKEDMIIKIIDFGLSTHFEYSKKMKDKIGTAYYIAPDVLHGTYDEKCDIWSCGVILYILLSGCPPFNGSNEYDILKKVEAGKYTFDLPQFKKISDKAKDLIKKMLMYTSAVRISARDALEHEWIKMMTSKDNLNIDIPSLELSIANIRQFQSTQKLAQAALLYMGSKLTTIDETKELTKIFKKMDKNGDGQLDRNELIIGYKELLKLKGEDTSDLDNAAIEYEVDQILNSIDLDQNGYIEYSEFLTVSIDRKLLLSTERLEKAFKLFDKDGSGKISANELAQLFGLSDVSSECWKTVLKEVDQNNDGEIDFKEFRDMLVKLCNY

A word on the inhibition: it is the change of the read-out against control, counted positive when it falls.

Protein kinase 7 (PK7), Plasmodium falciparum 3D7 (PF3D7_0213400), sequence (Q7YTF7 1-343): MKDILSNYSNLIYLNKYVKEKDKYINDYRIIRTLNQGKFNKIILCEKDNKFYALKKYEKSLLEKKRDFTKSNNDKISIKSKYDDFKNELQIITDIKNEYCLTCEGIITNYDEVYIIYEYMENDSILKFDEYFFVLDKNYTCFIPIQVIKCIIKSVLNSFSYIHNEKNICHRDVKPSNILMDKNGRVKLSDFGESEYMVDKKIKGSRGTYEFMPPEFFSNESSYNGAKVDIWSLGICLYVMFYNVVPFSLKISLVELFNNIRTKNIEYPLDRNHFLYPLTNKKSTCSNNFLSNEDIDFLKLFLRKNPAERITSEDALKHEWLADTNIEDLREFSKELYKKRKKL

In the case of `CC(C)CCN1CCCN(Cc2ccc(C(=O)Nc3ccc(C(C)(C)C)cc3)cc2)CC1`, the values for the growth inhibition in experiment [1] and in experiment [4] were 12% and 92% (active), respectively. Further, the inhibition in experiment [2] is 49%; in experiment [3], -1%. Moreover, the result in experiment [5], in experiment [6], in experiment [7] and in experiment [8] was inactive.

Take `CN(C)C(=O)CC(=O)NCc1cccc(Cl)c1`: the growth inhibition in experiment [1] is 3%; in experiment [4], 99% (active). The inhibition in experiment [2] is 4%; in experiment [3], 3%. For the same compound, the outcome in experiment [5], in experiment [6], in experiment [7] and in experiment [8] was inactive.

In the case of `O=C(CSc1nc(-c2ccccc2Cl)ns1)Nc1cccc(F)c1`, the growth inhibition in experiment [1] was 81% (active); in experiment [4], 93% (active). For the same compound, the inhibition in experiment [2] is -5%; in experiment [3], -1%. For the same compound, the outcome in experiment [5], in experiment [6], in experiment [7] and in experiment [8] was inactive.

In the case of `CC(=O)N(C)c1ccc(C(=O)Nc2cccc(-c3cccc(-c4nc5ccc(C(F)(F)F)cc5[nH]4)c3)c2)cc1`, the growth inhibition in experiment [1] is 29%; in experiment [4], 96% (active). In addition, the figures for the inhibition in experiment [2] and in experiment [3] were 31% and -6%, respectively. The outcome in experiment [5], in experiment [6], in experiment [7] and in experiment [8] was inactive.

Consider `CC[C@H](NC(=O)c1c(CC2CCN(CC(C)=O)CC2)c(-c2ccccc2)nc2ccccc12)c1ccccc1`, for which the growth inhibition in experiment [1] was 96% (active); in experiment [4] it was 97% (active). The inhibition is 7% in experiment [2] and 3% in experiment [3]. In addition, the outcome in experiment [5], in experiment [6], in experiment [7] and in experiment [8] was inactive.

In the case of `COc1cccc(CCc2ccc(O)c3c2C[C@H]2C[C@H]4[C@H](N(C)C)C(=O)C(C(N)=O)=C(O)[C@@]4(O)C(=O)C2=C3O)c1`, the growth inhibition in experiment [1] is 67% (active); in experiment [4], 93% (active). The inhibition in experiment [2] is 43%; in experiment [3], -4%. Further, the outcome in experiment [5], in experiment [6], in experiment [7] and in experiment [8] was inactive.

As to `CCn1cc(C=C2Oc3c(ccc(O)c3CN3CCCCC3C)C2=O)c2ccccc21` (stereo not given), the growth inhibition in experiment [1] is 80% (active); in experiment [4], 94% (active). The inhibition in experiment [2] is -6%; in experiment [3], 6%. The outcome in experiment [5], in experiment [6], in experiment [7] and in experiment [8] was inactive.

For the compound `O=c1cc(NCCCNCc2ccc(Cl)c(Cl)c2)[nH]c2ccc(C(F)(F)F)cc12`, the growth inhibition in experiment [1] was 68% (active); in experiment [4] it was 103% (active). Also, the results for the inhibition in experiment [2] and in experiment [3] were 10% and -5%, respectively. In addition, the result in experiment [5], in experiment [6], in experiment [7] and in experiment [8] was inactive.

In the case of `CN(C)c1ccc2nc(N)nc(N)c2c1Cl`, the results for the growth inhibition in experiment [1] and in experiment [4] were -1% and 98% (active), respectively. For the same compound, the inhibition in experiment [2] was 68% (active); in experiment [3] it was 2%. For the same compound, the result in experiment [5], in experiment [6], in experiment [7] and in experiment [8] was inactive.

Consider `CCOC(=O)c1cn(CC)c2cc(N3CCCCC3)c(F)cc2c1=O`, for which the growth inhibition was 96% (active) in experiment [1] and 97% (active) in experiment [4]. For the same compound, the inhibition in experiment [2] is 0%; in experiment [3], 2%. In addition, the outcome in experiment [5], in experiment [6], in experiment [7] and in experiment [8] was inactive.

`O=C(Nc1cccc(CN2CCCN(Cc3ccc4c(c3)OCO4)CC2)c1)c1ccc2ccccc2c1`: the growth inhibition was 14% in experiment [1] and 86% (active) in experiment [4]. Moreover, the inhibition was 7% in experiment [2] and -2% in experiment [3]. Also, the outcome in experiment [5], in experiment [6], in experiment [7] and in experiment [8] was inactive.

`CN1CCC[C@H]1COc1ccc(CN2CC[C@H](NC(=O)c3ccc(Cl)c(Cl)c3)C2)cc1Br`: the growth inhibition is 20% in experiment [1] and 101% (active) in experiment [4]. For the same compound, the inhibition in experiment [2] was 81% (active); in experiment [3], -1%. The result in experiment [5], in experiment [6], in experiment [7] and in experiment [8] was inactive.

As for `CC1(C)N=C(N)N=C(N)N1c1cccc(C(F)(F)F)c1`, the growth inhibition is 68% (active) in experiment [1] and 95% (active) in experiment [4]. The inhibition in experiment [2] is 60% (active); in experiment [3], 0%. The result in experiment [5], in experiment [6], in experiment [7] and in experiment [8] was inactive.

As to `N#Cc1ccc2c(c1)CN(CCC1CCC(NC(=O)c3cc4cc(OC(F)(F)F)ccc4[nH]3)CC1)CC2` (stereo not given), the results for the growth inhibition in experiment [1] and in experiment [4] were 19% and 101% (active), respectively. For the same compound, the inhibition in experiment [2] and in experiment [3] was 4% in each case. The outcome in experiment [5], in experiment [6], in experiment [7] and in experiment [8] was inactive.

For `COc1ccc(N2CCN(CCCCNC(=O)c3ccc(NC(=O)c4ccc(Cl)cc4)cc3)CC2)c(C)c1`, the growth inhibition is 51% (active) in experiment [1] and 100% (active) in experiment [4]. Moreover, the inhibition in experiment [2] was 42%; in experiment [3], 0%. For the same compound, the outcome in experiment [5], in experiment [6], in experiment [7] and in experiment [8] was inactive.

`O=C(/C=C/c1ccc(Cl)c(Cl)c1)NCCCCCN1CCCN(C(=O)Nc2cc(F)cc(F)c2)CC1`: the growth inhibition in experiment [1] was 1%; in experiment [4], 94% (active). Moreover, the inhibition is 4% in experiment [2] and 0% in experiment [3]. For the same compound, the result in experiment [5], in experiment [6], in experiment [7] and in experiment [8] was inactive.

Consider `N#Cc1cccc(Nc2nccc(NCC(O)c3cccc(C(F)(F)F)c3)n2)c1` (stereo not given), for which the growth inhibition was 84% (active) in experiment [1] and 99% (active) in experiment [4]. Also, the figures for the inhibition in experiment [2] and in experiment [3] were 4% and -3%, respectively. Besides, the result in experiment [5], in experiment [6], in experiment [7] and in experiment [8] was inactive.

For `Cc1cccc2[nH]c(-c3ccc(-c4cccc(NC(=O)C(=O)c5cccn5C)c4)cc3)nc12`, the figures for the growth inhibition in experiment [1] and in experiment [4] were 17% and 98% (active), respectively. The values for the inhibition in experiment [2] and in experiment [3] were 30% and 3%, respectively. Moreover, the result in experiment [5], in experiment [6], in experiment [7] and in experiment [8] was inactive.

For `O=C(Cc1cccc(Cl)c1)Nc1cccc(-c2c[nH]c3nc(Nc4cccc(OCc5ccccc5)c4)ncc23)c1`, the growth inhibition in experiment [1] is 56% (active); in experiment [4] it was 100% (active). Moreover, the inhibition in experiment [2] and in experiment [3] was -1% throughout. The result in experiment [5], in experiment [6], in experiment [7] and in experiment [8] was inactive.

With `CC(C)(C)c1ccc(CN2CCCCC(NC(=O)c3cc(-c4cccc(F)c4)cs3)C2)cc1` (stereo not given), the figures for the growth inhibition in experiment [1] and in experiment [4] were 84% (active) and 98% (active), respectively. Besides, the inhibition was 8% in experiment [2] and -3% in experiment [3]. Moreover, the result in experiment [5], in experiment [6], in experiment [7] and in experiment [8] was inactive.
